Screening results from PubChem BioAssay.
M1 PAM parental: nonselective calcium activators in parental CHO-K1 cells, primary screen, counter-screen for M1 PAM project, cell-based, Fluo-8 calcium fluorescence, full deck, 1536-well. hit rate 0.02% among 360,000. activation, % at 3 µM. ATP EC20; 0% at ATP EC20, 100% at ATP max. AID 602247, 2012;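 active = activation above the run cutoff, the mean activation of all test compounds plus 3 SD, cut at about 40% in these data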;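 note: peak over basal fluorescence ratio in a 140 s read after ATP addition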
CHO-K1 Ca antag: M1 antagonist counterscreen hit in parental CHO-K1 cells; ATP-induced calcium, Fluo-8 fluorescence; inhibition, % at 3 µM; hit rate 0.6% among 360,000; AID 602250;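 active = inhibition above a per-plate cutoff, the plate's mean sample inhibition plus 3 SD, cut at about 24% in these data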;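 note: 0% = DMSO plus EC80 ATP and 100% = DMSO alone without ATP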
CHO-K1 Ca ag: counter-screen for M1 agonists: effect in parental CHO-K1 cells | activation, % at 3 µM | hit rate 0.48% among 360,000 | Fluo-8 calcium fluorescence; scaled to maximal ATP response, vehicle zero; in the data active = activation above about 15%;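 note: untransfected CHO-K1 host cells lacking M1 receptor as counterscreen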
CHRM1 antagonist: human M1 muscarinic receptor antagonists, primary screen, CHO-K1 cells, Fluo-8 calcium fluorescence, 1536-well; CHO-K1 hM1, ACh EC80 antagonist; hit rate 1.3% among 360,000; inhibition, % at 3 µM;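 active = percent inhibition above its own plate's cutoff, namely the mean of that plate's compound wells plus 3 SD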;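 note: peak over basal fluorescence ratio during 140 s after agonist addition; 0% = ACh EC80 plus DMSO and 100% = DMSO alone without agonist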
Target sequence (P11229 whole entry, looked up): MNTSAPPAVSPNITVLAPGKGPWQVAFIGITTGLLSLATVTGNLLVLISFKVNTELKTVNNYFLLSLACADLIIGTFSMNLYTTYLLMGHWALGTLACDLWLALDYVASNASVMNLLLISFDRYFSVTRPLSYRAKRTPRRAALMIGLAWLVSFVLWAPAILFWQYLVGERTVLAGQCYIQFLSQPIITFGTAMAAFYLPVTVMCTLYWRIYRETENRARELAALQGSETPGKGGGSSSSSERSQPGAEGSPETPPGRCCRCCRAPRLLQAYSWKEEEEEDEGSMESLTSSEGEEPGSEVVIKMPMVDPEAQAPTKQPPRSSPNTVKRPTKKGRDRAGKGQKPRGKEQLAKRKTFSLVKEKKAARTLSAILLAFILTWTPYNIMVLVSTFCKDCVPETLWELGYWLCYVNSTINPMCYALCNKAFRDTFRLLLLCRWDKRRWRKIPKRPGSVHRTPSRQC
M1 ag: human M1 muscarinic receptor agonists, primary screen, Fluo-8 calcium fluorescence, CHO-K1 cells, HTS | hit rate 0.33% among 360,000 | CHO-K1 hM1, agonist mode; 0% DMSO, 100% acetylcholine EC100 | Muscarinic acetylcholine receptor M1 (Homo sapiens), P11229 | activation, % at 3 µM;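 active = activation above the run's mean compound activation plus 3 SD, cut at about 16% in these data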;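 note: peak over basal fluorescence ratio within a 140 s kinetic read after compound addition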
M1 PAM: human M1 muscarinic receptor positive allosteric modulators, primary screen, CHO-K1 cells, Fluo-8 calcium fluorescence, 1536-well | activation, % at 3 µM | CHO-K1 hM1, ACh EC20; 0% = ACh EC20, 100% = maximal ACh | hit rate 0.088% among 360,000; in the data active = activation above about 19%, passing the limit was not always enough
Active calls of the source: *; / = no result shown. The list is not random: actives were taken first. Their share in the collection is about 2.3%.

SMILES | M1 PAM parental | CHO-K1 Ca antag | CHO-K1 Ca ag | CHRM1 antagonist | M1 ag | M1 PAM
CCN(c1ccc(OC)cc1)S(=O)(=O)N1CCCC(C(=O)NCc2ccc(OC(C)C)cc2)C1 (stereo not given) | -1 | -1 | 5 | -3 | -3 | -4
CCc1ccc(Nc2n[n+](-c3ccccc3)c(-c3ccc(OCc4ccccc4)cc3)s2)cc1 | 30 | -10 | 0 | 5 | -6 | 0
CCn1c(NCc2cccs2)nc2ccccc21 | 1 | -12 | 0 | -26 | -3 | 15
COc1ccccc1C(CNC(=O)C1CC(=O)N(Cc2ccccc2)C1)N1CCCC1 (stereo not given) | 22 | -3 | 0 | 9 | -7 | -6
O=C(CCC1CCCN(Cc2cccc3c2OCO3)C1)NCc1ccc(F)c(F)c1 (stereo not given) | 6 | 1 | -1 | 42* | -14 | -32
Cc1ccc(SCCNC(=S)Nc2cc(C)cc(C)c2)cc1 | 15 | -5 | 4 | 21 | -3 | -19
Cc1cccc(NC(=O)C2CCCN(S(=O)(=O)c3ccc4[nH]c(=O)ccc4c3)C2)c1 (stereo not given) | -4 | 0 | 0 | -18 | -6 | -2
CCOC(=O)Nc1ccc2c(c1)N(C(=O)OC)c1ccccc1CC2 | 9 | -7 | 0 | -2 | -2 | 3
CC(=O)NCCNC(=O)c1ccc(CSc2nc3ccccc3s2)cc1 | 13 | -10 | 9 | -9 | 4 | 8
CC(C)c1ccc(OCC(O)CNC(C)c2ccccc2)cc1 (stereo not given) | 24 | -8 | 21* | 9 | -3 | 2
CNCCOc1ccccc1-c1ccccc1 | 11 | -12 | 0 | 4 | -6 | -4
COc1ccc(C2NC(=O)C(C#N)=C(S)N2c2cccc(C)c2)cc1OC (stereo not given) | 13 | 3 | 16* | 5 | -2 | 6
COc1ccc(/C=C/CN2CCC(C(=O)NC(c3ccc(F)cc3)c3ccc4ccccc4n3)CC2)cc1 (stereo not given) | 12 | -11 | 2 | 11 | -7 | -13
CCn1c2ccc(C)cc2c2nnc(SCCN3CCCCC3)nc21 | -6 | -7 | 0 | 37* | -11 | -20
COc1ccc(Cc2nnc(NC(=O)c3ccc(F)cc3)s2)cc1OC | -18 | 29* | 0 | 1 | -2 | -1
O=C(NCC(c1ccco1)N1CCCC1)c1ccccc1F (stereo not given) | 17 | -5 | 0 | -9 | -7 | 4
COc1ccc(CNC(=O)C2CCCN2C)cc1OC (stereo not given) | -8 | 0 | 0 | 11 | -2 | -3
CCCCN(C=O)c1c(CC)nc2ccc(C(=O)NCCCn3ccnc3)cn12 | -4 | -1 | 0 | -12 | -7 | 7
COc1ccc(NC(=O)CSCC(=O)N(C)Cc2cccc(OC)c2OC)cc1 | -33 | 26* | 0 | -15 | 1 | 1
COc1ccc(N=Cc2c(O)cc(C)oc2=O)cc1 | 1 | 16 | 16* | 3 | -4 | -2
CC1CCN(CCOc2ccc(C(=O)c3ccccc3)cc2)CC1 | 15 | -7 | 1 | 64* | -9 | -29
CN(C)CCNC(=S)Nc1ccc(Cl)cc1 | 2 | 3 | 0 | 14 | -5 | 25*
COc1cc(OC)cc(-c2n[nH]c(=S)n2-c2ccc3c(c2)OCCO3)c1 | -12 | 19 | 0 | 26* | -4 | -14
CSC1=NSC2=NC(=O)/C(=C/c3coc4ccc(O)cc4c3=O)C(=N)N12 | -4 | 35* | 27* | 34* | 42* | -26
COc1cccc(Nc2nc3cc(C)ccc3cc2C)c1 | -14 | 26* | 0 | -6 | -7 | -1
SMILES | M1 PAM parental | CHO-K1 Ca antag | CHO-K1 Ca ag | CHRM1 antagonist | M1 ag | M1 PAM
Cc1c(Cl)c([N+](=O)[O-])nn1CC(=O)Nc1c(C)n(C)n(-c2ccccc2)c1=O | 11 | -2 | 2 | 28* | -6 | -12
COc1cc(Cl)ccc1OCc1cc(C(=O)N2CCN(C)C(=O)[C@@H]2C)no1 | 0 | -10 | 1 | -8 | -1 | 3
Cc1nn(C(=O)CCCC(=O)NCc2ccccc2)c2ccccc12 | 8 | -2 | 0 | 1 | -3 | 1
O=C(COc1ccc(Cl)cc1Cl)Nc1ccc(CN2CCOCC2)cc1 | 8 | -5 | 11 | 4 | -8 | -10
O=C(CCNS(=O)(=O)c1ccccc1C(F)(F)F)N1CCN(S(=O)(=O)c2cccc(F)c2)CC1 | 1 | -7 | 4 | 2 | -5 | 1
COCCN(C(=O)CCC(=O)Nc1cc(C)on1)C(C(=O)NC(C)(C)C)c1cccc(OC)c1OC (stereo not given) | -2 | -13 | -1 | -6 | -3 | 4
COc1ccc(C(CNC(=O)c2ccc(NS(=O)(=O)c3ccc(F)c(C)c3)cc2)N2CCCC2)cc1 (stereo not given) | 17 | -7 | 1 | 73* | -8 | -29
Cc1ccc(NC(=O)C2CCN(c3ncnc4sc(C)c(C)c34)CC2)cc1S(=O)(=O)N(C)C | 3 | 5 | 7 | 14 | -2 | -8
O=C(NCc1ccncc1)c1cccc(Cn2cc(Br)cn2)c1 | 19 | -9 | 2 | 97* | -5 | -20
CC(C)Cn1c(N)c(C(=O)CSc2ncnc3sc4c(c23)CCCC4)c(=O)n(C)c1=O | 3 | -5 | 0 | 0 | -4 | 3
CCn1c(=O)c(C(=O)Nc2nc3ccccc3[nH]2)c(O)c2ccccc21 | 9 | 20 | 2 | 51* | 5 | -12
O=C(CC(=O)N/N=C/c1cccs1)NCc1ccccc1 | 1 | 7 | 16* | 7 | -7 | 4
O=C(Nc1cccc(C(F)(F)F)c1)N1CCC(c2nc(-c3ccc(F)cc3)no2)CC1 | -5 | -1 | 9 | 65* | -9 | -34
O=c1cc2c(nn1Cc1ccc(Cl)cc1)-c1ccccc1CC2 | -2 | 5 | 0 | 2 | -2 | 3
